Screens as filed in PubChem BioAssay.
Shown are actives, neighbours in structure and some others; about 2.4% of the full set was active somewhere.
D2 PAM-1 – positively modulates the human D2 dopamine receptor allosterically; P14416; HEK293 T-REx D2, calcium flux, EC20 dopamine potentiation; potentiation, % at 10 µM; 340,000 compounds, 0.34% hits;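 active means potentiation over 3 SD above the plate norm, cut at about 30% in these data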
Target sequence (P14416 whole entry, looked up): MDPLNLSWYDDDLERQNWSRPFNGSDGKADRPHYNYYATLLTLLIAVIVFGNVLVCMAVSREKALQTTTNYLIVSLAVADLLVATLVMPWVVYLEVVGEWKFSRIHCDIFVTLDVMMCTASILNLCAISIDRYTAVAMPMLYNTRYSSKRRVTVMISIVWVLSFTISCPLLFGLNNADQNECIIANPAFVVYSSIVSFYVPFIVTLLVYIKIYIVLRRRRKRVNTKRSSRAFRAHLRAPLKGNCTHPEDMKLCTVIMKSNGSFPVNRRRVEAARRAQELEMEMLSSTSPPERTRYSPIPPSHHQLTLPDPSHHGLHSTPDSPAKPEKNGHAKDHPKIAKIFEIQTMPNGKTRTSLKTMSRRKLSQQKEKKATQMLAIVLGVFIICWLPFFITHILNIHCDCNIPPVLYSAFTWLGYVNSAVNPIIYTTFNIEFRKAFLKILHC
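Potentiation of an EC20 dopamine calcium response is measured in a force-coupled, tetracycline-inducible Hek293 Trex D2 line. Compound-only kinetic reads over 180 s flag agonists before dopamine addition.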
D2 ag-1 – activates the human D2 dopamine receptor; 340,000 compounds, 0.53% hits; HEK293 T-REx D2 cells, calcium flux agonist mode; activation, % at 2 µM;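 active means activation over 3 SD above normal in the single-dose calcium agonist read, cut at about 30% in these data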
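Calcium-flux readout, 1 cycle/sec over 180 s following compound pin transfer, in inducible HEK293 Trex D2 cells (force-coupled); dopamine controls included. Positive calcium responses during this window marked compounds as potential agonists.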
D2 PAM-2 – positive allosteric modulators of human D2 dopamine receptor | P14416 | DiscoveRx D2 beta-arrestin cells, luminescence, 90 min; 100% = 57 uM dopamine signal | potentiation, % (no concentration beside the values) | 360,000 compounds, 0.23% hits | AID 624464; in the data active means potentiation above about 50%; inconclusive means mostly about 30% to 49%
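PathHunter D2 cells, attached overnight at 37 deg C, received compound in DMSO plus dopamine at EC20 (50 nM final) for 90 min at 37 deg C. Beta-arrestin recruitment was read as luminescence after 1 h with detection reagent at ambient temperature.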
D2 ag-2 – activates the human D2 dopamine receptor; AID 624465; activation, % (test concentration not listed); 360,000 compounds, 0.084% hits; DiscoveRx PathHunter D2 beta-arrestin, luminescence, 90 min; 100% = 57 uM dopamine signal; P14416; in the data active means activation above about 40%; inconclusive means between about 15% and that limit
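DiscoveRx PathHunter D2 beta-arrestin cells (2,100/well) attached overnight, then compound-stimulated 90 min at 37 C in HBSS/10 mM HEPES/0.1% Tween-20 buffer; beta-galactosidase complementation read by luminescence after 1 h at ambient temperature. Dopamine 57 uM final (EC100) as control.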
D2 antagonist – D2 dopamine receptor (human) antagonism; P14416; HEK293 TREx D2 cells, calcium flux, dopamine EC80; inhibition, % at 10 µM; 340,000 compounds, 2% hits; AID 485344; in the data active means inhibition above about 30%; inactive means below that, where a call was filed
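Measurement of antagonist activity uses fluorescent calcium dye in inducible HEK293 T-REx D2 cells: 10 s baseline, compound addition with 180 s read, EC80 dopamine addition with a further 180 s read.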
Large screens that a line does not name were inactive; ! = not confirmed by another sample.

COc1ccc(NC(=O)CSc2[nH]c(=O)cc(C)c2C#N)cc1OC	D2 antagonist 34
COc1ccc(N2CC(C(=O)N/N=C/c3ccccc3)CC2=O)cc1 (configuration not stated)	none
Cc1ccc(Cl)cc1N1CCN(C(=O)CSc2nnc3n2C(C)(C)Cc2ccccc2-3)CC1	D2 PAM-1 30.5
O=C(CNc1cccc([N+](=O)[O-])c1)NCCCc1ccccc1	none
CC(=O)NC(=S)Nc1ccccc1C(=O)Nc1ccccc1	D2 antagonist 47
CCOC(=O)N=S(N)(=O)c1ccc(Cl)cc1 (configuration not stated)	D2 PAM-1 30.9
COC(=O)CC1COc2ccccc2N1C(=O)c1ccc(C(C)(C)C)cc1 (configuration not stated)	D2 ag-1 33, D2 PAM-2 59, D2 ag-2 inconclusive
CSc1cccc(NC(=O)CCCNC(=O)c2ccc(Cl)cc2)c1	D2 antagonist 45
CCN1C(=O)CC(Sc2ccccc2C(=O)O)C1=O (configuration not stated)	none
CCC(C)c1ccccc1OCCCNC1CCCC1 (configuration not stated)	D2 antagonist 78
CCc1cccc(NC(=O)c2cc3c(=O)n(Cc4ccc(OC)cc4)ccc3nc2C)c1	none (no result: D2 PAM-2, D2 ag-2, D2 antagonist)
c1ccc2c(CC3=NCCN3)cccc2c1	none
Cc1ccc(C)c(N2CCN(CCCNC(=O)Cn3c(=O)c4cccn4c4cccnc43)CC2)c1	D2 antagonist 63
C=CCN(CC=C)CCOc1ccc(C)cc1[N+](=O)[O-]	D2 antagonist 38
CCOC(=O)[C@H]1[C@H]2COc3ccc(Br)cc3[C@@H]2N2C(=O)CN(Cc3ccc(Cl)cc3)C(=O)[C@@]12C	none (no result: D2 PAM-1, D2 ag-1, D2 antagonist)
CC(=O)N1CCOc2ccc(S(=O)(=O)N3CCC(C(=O)Nc4cc(C)cc(C)c4)CC3)cc21	D2 antagonist 52
CCOc1ccc(N2CC(C(=O)Nc3ccc(S(=O)(=O)Nc4nccs4)cc3)CC2=O)cc1 (configuration not stated)	D2 antagonist 32
OCCCNc1ncnc2sc3c(c12)CCN(Cc1ccccc1)C3	none
O=C(O)c1cccc(-c2ccc(/C=N/Nc3ccc([N+](=O)[O-])cc3)o2)c1	D2 ag-1 35.7
CC(CCc1ccccc1)NC(=O)C(C)OC(=O)c1ccco1 (configuration not stated)	none
COc1cc(OC)cc(C(=O)N2CCC(N3CCCCCC3)CC2)c1	D2 PAM-1 38
Cc1ccc2oc(C(=O)NCC(c3ccc(Cl)cc3)N3CCOCC3)c(C)c2c1 (configuration not stated)	none (no result: D2 PAM-2, D2 ag-2, D2 antagonist)
O=C(Cn1cc(C(=O)c2ccncc2)c(=O)c2cc(F)ccc21)Nc1ccc(Cl)cc1	none (no result: D2 ag-1, D2 PAM-2, D2 ag-2, D2 antagonist)
COc1ccc(CC(=O)OC(C)C(=O)c2ccc(C)cc2)cc1 (configuration not stated)	none
COc1cc(C=O)cc(Br)c1OCC(N)=O	D2 antagonist 34
COCCCNC(=O)Cn1ncc2ccsc2c1=O	D2 antagonist 30
COCC(=O)N1c2nc(C(C)C)nn2C2(CCCCC2)[C@@H]2CCCC[C@@H]21	none (no result: D2 PAM-2, D2 ag-2, D2 antagonist)
COc1ccc(/C=N/NC(=O)COc2cccc3ccccc23)c(C(=O)O)c1OC	D2 PAM-1 40
O=c1[nH]c(S)nc2sc3c(c12)CCCC3	none
COc1ccc(F)cc1CN1CCN(c2cc(C)nc3c4c(C)cc(C)nc4nn23)CC1	none (no result: D2 PAM-2, D2 ag-2)
O=C1CN=C(Nc2ccccc2Cl)N1c1ccccc1	D2 antagonist 36
CCOc1nc(C)ccc1-c1noc(-c2ccco2)n1	D2 PAM-1 35
Cc1ccc(S(=O)(=O)Nc2ccc3c(c2)nc(CCN2CCCCC2)n3C)cc1	none
O=C(NCC(c1cccs1)N1CCOCC1)c1ccccc1NS(=O)(=O)c1cc([N+](=O)[O-])ccc1Cl (configuration not stated)	D2 antagonist 33
CCC(C)[C@H](NC(=O)NC1CCN(Cc2ccccc2)CC1)C(=O)OC (some centres not stated)	D2 antagonist 57
CCOC(=O)c1ccc(CN(Cc2ccccc2C)S(=O)(=O)c2ccc(F)c(C)c2)cc1	none (no result: D2 PAM-1, D2 PAM-2, D2 ag-2, D2 antagonist)
CN(Cc1ccccc1)C(=O)CN1CCN(C(c2ccccc2)c2ccccc2)CC1	D2 antagonist 51
Fc1ccc(CNc2cnccn2)cc1	none
O=C1c2cccnc2-c2ncccc21	none (no result: D2 PAM-1, D2 ag-1, D2 antagonist)
CN(Cc1ccccc1)C(=O)CSc1nc2ccsc2c(=O)n1-c1ccc(F)cc1	none (no result: D2 PAM-2, D2 ag-2, D2 antagonist)
Cc1ccc(Cl)c(OCCCCN(C)Cc2ccccc2)c1	D2 antagonist 45
O=C(Cn1cc(C(=O)c2cccs2)c2ccccc21)Nc1ccc(Br)cc1	none (no result: D2 PAM-2, D2 ag-2, D2 antagonist)
CC12CN(Cc3ccccc3)CC(C)(CN(Cc3ccccc3)C1)C2=O	none
CCOc1ccccc1NC(=O)CN1c2ccccc2S(=O)(=O)c2ccccc21	none (no result: D2 PAM-2, D2 ag-2, D2 antagonist)
S=C1Cc2ccccc2C(c2ccc(Cl)cc2)N1 (configuration not stated)	D2 antagonist 33
CCN1CCOC(=O)C1CC(=O)Nc1cc(C)cc(C)c1 (configuration not stated)	none (no result: D2 PAM-2, D2 ag-2, D2 antagonist)
CCOC(=O)c1[nH]c(C)c(CCC(=O)Nc2ccccc2C(=O)OC)c1C	none (no result: D2 PAM-2, D2 ag-2, D2 antagonist)
O=C(CCN1CCN(c2ccccc2)CC1)Nc1ccc(Cl)cc1	none
COC(=O)c1ccccc1NC(=O)CN1CCN(C23CC4CC(CC(C4)C2)C3)CC1	D2 antagonist 72.2
O=C1NCCN1c1ncc([N+](=O)[O-])s1	D2 ag-1 59.1, D2 antagonist 54.0
O=c1[nH]nc(C(F)(F)F)c2nnn(Cc3ccccc3Cl)c12	none
Cc1ccccc1OCCCCn1nnc2sc3c(c2c1=O)CCC(C)C3 (configuration not stated)	none (no result: D2 PAM-2, D2 ag-2, D2 antagonist)
COc1ccc2ccccc2c1/C=N/NC(=O)c1cccc(Br)c1	none
Oc1ccc(C2CNCCc3c2cc(O)c(O)c3Cl)cc1 (configuration not stated)	D2 PAM-2 58!, D2 ag-2 inconclusive
CCN(CC)S(=O)(=O)c1ccc2c(c1)nc(SCC(=O)NC1CC1)n2-c1ccccc1OC	D2 antagonist 51 (no result: D2 PAM-1)
COc1ccc(C2=NOC3(CC(=O)N(c4ccc(F)cc4)C3=O)C2)c(OC)c1 (configuration not stated)	none
COC(=O)[C@]1(CC(C)C)N[C@H](c2ccc(SC3CCCCC3)c(OC)c2)[C@@H]2C(=O)N(C)C(=O)[C@@H]21	D2 PAM-1 32.3
Oc1ccc(NCc2ccccc2OCc2ccccc2F)cc1	D2 PAM-2 115
O=C(CN1CCCCC1)Nc1ccc(S(=O)(=O)N2CCCCCC2)cc1	none
CCOC(=O)C1=C(C)NC2=C(C(=O)CCC2)C1c1coc2ccccc2c1=O (configuration not stated)	none
CCOC(=O)c1c(C)[nH]c(C)c1S(=O)(=O)NCC1CCN(Cc2cccc(Cl)c2)CC1	D2 antagonist 78
COc1cc(OC)cc(C(=O)N2CCN(C(=O)c3cccc(F)c3)CC2)c1	D2 antagonist 31
COC(=O)c1cc(C(=O)OC)cc(-n2c(C)cc(C(=O)COC(=O)CNS(=O)(=O)c3ccc(C)cc3)c2C)c1	D2 antagonist 60
